# From paper PMC5540273 (PLoS ONE, 2017)
# Test system: T1, FAK
# T1 construct: gene PTK2
# Conditions: concentration: 1 μM, replicates: in singlicate; n = 1
# 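Also: KINOMEscan kinase panel screen.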
row,Compound,%Inh [%]
1,N#Cc1c(N2CCOCC2)sc(-c2ccn[nH]2)c1-c1ccc(Cl)cc1,0
2,c1ccc(-c2cc(-c3c[nH]nc3-c3ccccn3)ccn2)cc1 [GW576604],6
3,O=C(NCCCN1CCOCC1)c1cccc(Nc2nccc(Nc3ccc(Oc4ccccc4)cc3)n2)c1 [GW663929],0
4,CCCCCc1nc2c(N)ncnc2n1CCCCC [SKF-97255],0
5,Cc1c(Cn2c(C)nn3c(=O)cc(N4CCOC(C)C4)nc23)cccc1C(F)(F)F (centres unmarked) [GSK2344444],0
6,O=C(NCCNc1ccnc(Nc2ccc(F)cc2)n1)c1cc2ccccc2s1 [GSK1379874],0
7,CC(C)Oc1ccc2c(-c3ccnc(Nc4ccc(N5CCN(C)CC5)cc4)n3)cnn2n1 [GW696155],0
8,COc1cc2c(cc1OCCN1CCN(C)CC1)ncc1c3ccc(C#N)cc3[nH]c21,27
9,CC(=O)Nc1ccc(COc2ccc(Nc3ccnc4cc(-c5ccccn5)ccc34)cc2)cc1.Cl [GW440148],1
10,CC(C)(C)n1cnc2c(N)ncnc21 [SKF-97359],0
11,CC(C)(CN)c1nc(-c2ccc(Cl)c(O)c2)c(-c2ccncc2)[nH]1.O=C(O)C(F)(F)F [SB-477794],0
12,CN(C1=C(c2ccccc2)C(=O)NC1=O)c1ccccc1 [SB-334860],0
13,Cl.Nc1ncnc2occ(-c3ccc(NC(=O)Nc4cc(C(F)(F)F)ccc4F)cc3)c12 [SB-707548],93.7
14,NS(=O)(=O)c1cccc(-c2ccc3nccc(-c4cccc(S(N)(=O)=O)c4)c3c2)c1 [GW867253],0
